Test results taken from PubChem BioAssay AID504339 (National Center for Advancing Translational Sciences (NCATS), 2011).
Among all 390,000 compounds or so, about 17,000 (4.4%) were called active. About 8% were inconclusive and are not listed. Calls come from the whole dose curve; as a rule, active = well fitted inhibition curve with a large enough effect; inconclusive = small, poorly fitted or top-dose-only effect; inactive = no such curve, though single readings can be large or run the other way. The entries come from a sample that favours actives as a whole.

Molecular target: Lysine-specific demethylase 4A (Homo sapiens) (UniProt O75164)
Sequence (O75164 whole entry, looked up, the tested form may be a part): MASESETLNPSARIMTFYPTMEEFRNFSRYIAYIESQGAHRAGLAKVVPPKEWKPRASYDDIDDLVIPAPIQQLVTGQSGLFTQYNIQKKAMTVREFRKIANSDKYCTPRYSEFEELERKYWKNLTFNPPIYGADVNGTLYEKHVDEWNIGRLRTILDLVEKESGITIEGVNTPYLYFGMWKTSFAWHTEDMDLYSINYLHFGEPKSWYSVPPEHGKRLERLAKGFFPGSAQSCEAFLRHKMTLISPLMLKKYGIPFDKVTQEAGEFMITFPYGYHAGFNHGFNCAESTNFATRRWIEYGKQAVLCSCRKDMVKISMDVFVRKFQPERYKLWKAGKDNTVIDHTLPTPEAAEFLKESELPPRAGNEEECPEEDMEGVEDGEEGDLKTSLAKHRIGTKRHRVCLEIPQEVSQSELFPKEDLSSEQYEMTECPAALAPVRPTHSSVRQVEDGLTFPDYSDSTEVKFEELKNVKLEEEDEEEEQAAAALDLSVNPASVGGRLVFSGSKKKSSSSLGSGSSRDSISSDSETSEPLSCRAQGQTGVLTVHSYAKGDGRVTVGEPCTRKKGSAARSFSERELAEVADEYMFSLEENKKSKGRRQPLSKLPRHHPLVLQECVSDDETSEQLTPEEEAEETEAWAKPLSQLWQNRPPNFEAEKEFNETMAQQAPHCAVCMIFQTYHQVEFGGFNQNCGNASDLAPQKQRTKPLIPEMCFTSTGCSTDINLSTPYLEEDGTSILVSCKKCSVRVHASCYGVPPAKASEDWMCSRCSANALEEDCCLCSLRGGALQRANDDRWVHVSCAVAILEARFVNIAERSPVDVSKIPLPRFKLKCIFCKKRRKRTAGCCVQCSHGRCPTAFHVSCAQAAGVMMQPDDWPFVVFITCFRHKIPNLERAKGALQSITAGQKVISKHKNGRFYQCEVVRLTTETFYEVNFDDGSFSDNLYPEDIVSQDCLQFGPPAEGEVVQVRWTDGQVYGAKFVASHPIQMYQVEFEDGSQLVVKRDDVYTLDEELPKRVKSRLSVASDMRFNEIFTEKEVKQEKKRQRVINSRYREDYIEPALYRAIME
Assay: qHTS Assay for Inhibitors of JMJD2A-Tudor Domain; note: nearly all actives have a fitted effect of over 50% in size
Conditions: AlphaScreen JMJD2A-Tudor / H3K4me3 peptide binding; series mostly up to 114 µM; activity change, negative = inhibition: at the top concentration
% is set by controls: 0 for no effect and ±100 for the full control effect; potency is the fitted concentration of half-maximal effect.

Row | Compound | activity change, negative = inhibition | Potency
1 | COc1cccc(CNC(=O)Cn2ncn3c(cc4ccccc43)c2=O)c1 | -13.5% (inactive) | –
2 | CCC1CCCCN1C(=S)Nc1ccc(S(=O)(=O)Nc2ncccn2)cc1 (stereo unspecified) | – | 100 µM (active)
3 | NC(=O)C1(Nc2ccc([N+](=O)[O-])cc2)CCCC1 | -8.28% (inactive) | –
4 | O=S(=O)(O)c1cc2onnc2c2ccccc12 | – | 50.1 µM (active)
5 | COc1ccc(C)cc1NC(=O)CCc1c(C)nn(-c2ccc(N3CCOCC3)nn2)c1C | -25% (inactive) | –
6 | Cc1oc2ccc(O)c(CN3CCCCC3)c2c1C(=O)Nc1cccc(C(F)(F)F)c1 | -33.7% (inactive) | –
7 | CCCOc1ccc(C(=O)Nc2ccc3oc(-c4cccc(Cl)c4Cl)nc3c2)cc1 | -1.63% (inactive) | –
8 | Cc1cc(Nc2ccc(C(=O)N3CCCCC3)cc2)c2cccc(C)c2n1 | 8.87% (inactive) | –
9 | O=C1C=CC(=O)N1c1ccc(N2CCCCC2)cc1 | – | 20 µM (active)
10 | Cc1ccc(CN(C(=O)COc2ccc(Cl)cc2C)C2CCS(=O)(=O)C2)o1 (stereo unspecified) | – | 11.2 µM (active)
11 | COc1ccc(Cc2nc3ccc(C(=O)NCc4ccccc4C)cc3o2)cc1 | -8.95% (inactive) | –
12 | COc1ccc(CCNS(=O)(=O)c2cccc3cccnc23)cc1OC | -18.8% (inactive) | –
13 | CCCn1c(NC(=O)C23CC4CC(CC(O)(C4)C2)C3)nc2ccccc21 | -14.9% (inactive) | –
14 | CC(C)CCN(C(=O)Nc1ccc(Cl)c(Cl)c1)C(C)c1cccs1 (stereo unspecified) | -10.7% (inactive) | –
15 | COc1ccc(-c2nnc(SCC(=O)c3ccco3)n2-c2ccccc2)cc1 | – | 56.2 µM (active)
16 | COc1ccc2c(c1)c(N1CCCC1=O)c(C(=O)Nc1ccc(OC)c(Cl)c1)n2C | -28.3% (inactive) | –
17 | CCCn1c(=N)n(CC(O)COc2ccccc2OC)c2ccccc21 (stereo unspecified) | -15.5% (inactive) | –
18 | Cc1cc(C)nc(N(C#N)CC(=O)Nc2ccccc2)n1 | -7.56% (inactive) | –
19 | CCS(=O)(=O)C1=NSC2=NC(=O)/C(=C\c3ccc(OS(=O)(=O)c4ccccc4)cc3)C(=N)N21 | – | 44.7 µM (active)
20 | Cn1c(SCc2c(F)cccc2Cl)nnc1-c1cnccn1 | – | 79.4 µM (active)
21 | CC(=O)c1ccc(NC(=O)Cn2c(=O)oc3ccccc32)cc1 | -6.82% (inactive) | –
22 | CC1(C)CC(=O)C=C(N2CCOCC2)C1 | 8.3% (inactive) | –

Row | Compound | activity change, negative = inhibition | Potency
23 | Cc1ccc(Cl)cc1NC(=O)CSc1nccn1C | -11.9% (inactive) | –
24 | COc1ccc(-c2c(-c3cc(OC)cc(OC)c3)n(C)c3ccc(-c4ccn[nH]4)cc23)cc1 | – | 22.4 µM (active)
25 | Cc1ccc(C(=O)O)cc1-c1ccc(/C=C2\SC(=O)N(CC(=O)Nc3ccc4c(c3)OCO4)C2=O)o1 | – | 35.5 µM (active)
26 | COc1cccc(CNC(=O)c2ccc3c(c2)sc2nc(-c4cccc(OC)c4)cn23)c1 | 0.987% (inactive) | –
27 | Cc1cc(C)c(NC(=O)CN2C(=O)c3cccnc3Oc3ccc(Cl)cc32)c(C)c1 | -7.26% (inactive) | –
28 | CC/S(CC1CC1(Cl)Cl)=N\S(=O)(=O)c1ccc(C)cc1 (stereo unspecified) | -13.1% (inactive) | –
29 | COc1ccc(NC(C)=O)cc1NC(=O)CN1CCN(c2ccc(F)cc2)CC1 | -16.2% (inactive) | –
30 | COc1ccc(CC(=O)N[C@@H](CCSC)c2nc3ccccc3[nH]2)cc1 | -9.62% (inactive) | –
31 | O=C(CNC(=O)c1ccc(Cl)c(C(F)(F)F)c1)OC(C(=O)Nc1cc(C(F)(F)F)ccc1Cl)c1ccccc1 (stereo unspecified) | -21.2% (inactive) | –
32 | CC(=O)Nc1nc(N(C)C)nc(N(C)C)n1 | -0.687% (inactive) | –
33 | COc1ccc(NC(=O)Cn2c(=O)n(Cc3ccc(C(=O)NCc4ccccc4Cl)cc3)c(=O)c3ccccc32)cc1 | -7.88% (inactive) | –
34 | COc1ccc(CCC(=O)NCc2ccc3c(c2)CCN3C(=O)c2ccc(F)cc2)cc1 | -3.33% (inactive) | –
35 | CCN(CC)S(=O)(=O)c1ccc(NC(=O)c2cnc(C)cn2)cc1 | 0.664% (inactive) | –
36 | Cc1cc(NC(=O)CC(C)C)cc(-c2nc3ncccc3o2)c1O | -10.4% (inactive) | –
37 | CC(=O)NC(c1cccs1)c1cc(Cl)c2cccnc2c1O (stereo unspecified) | -29.9% (inactive) | –
38 | COc1ccc(-c2cc(-c3ccc(F)cc3)nc3c2COc2ccccc2-3)cc1 | 13.4% (inactive) | –
39 | O=C1CCCc2cc(S(=O)(=O)N3CCCC(C(=O)NCc4ccccc4)C3)ccc2N1 (stereo unspecified) | -0.647% (inactive) | –
40 | Nc1ccn(C2CC(O)C(CO)O2)c(=O)n1 (stereo unspecified) | -6.47% (inactive) | –
41 | Cc1ccc(-c2cc(C(=O)NC3CCN(Cc4ccccc4)CC3)c3ccccc3n2)cc1 | -14.5% (inactive) | –
42 | CCOc1ccc(N(CC)S(=O)(=O)N2CCCC(C(=O)NCc3ccc(SC)cc3)C2)cc1 (stereo unspecified) | -20.5% (inactive) | –
43 | COc1ccc(/C(C)=N/NC(=O)c2ccc3nc[nH]c3c2)cc1 | -1.03% (inactive) | –
44 | CC(C)(C)C1CCc2c(sc(NC(=O)c3ccccc3F)c2C(=O)N2CCCCC2)C1 (stereo unspecified) | 2.42% (inactive) | –

Row | Compound | activity change, negative = inhibition | Potency
45 | Cc1cccc(OCCCC(=O)Nc2sc3c(c2C(N)=O)CCC(C)C3)c1 (stereo unspecified) | -22.5% (inactive) | –
46 | S=c1[nH]nc(/C=C/c2ccccc2)o1 | -21% (inactive) | –
47 | CCc1ccc(CNC(=O)c2cc3c(=O)n(CC)c4ccccc4c3s2)cc1 | -7.41% (inactive) | –
48 | Cc1cc(C)cc(OCC(=O)Nc2nc(-c3ccc(F)cc3)ns2)c1 | -24.2% (inactive) | –
49 | Cc1ccc(OCCCC(=O)N2CCOCC2)c(C)c1 | 6.76% (inactive) | –
50 | O=C(NNC(=O)c1cccnc1)Nc1ccccc1 | -1.69% (inactive) | –
51 | COc1ccc(-n2c(C)csc2=S)cc1 | -12.8% (inactive) | –
52 | CC1CCCN(c2nc3c(S(=O)(=O)c4ccc(C(C)C)cc4)nnn3c3ccsc23)C1 (stereo unspecified) | 6.96% (inactive) | –
53 | COc1cc(/C=C2/C(=O)NN(c3cccc(Cl)c3)C2=O)cc(Br)c1O | – | 44.7 µM (active)
54 | CCOC(=O)C1=C(CN2CCc3ccccc32)NC(=O)NC1c1cccc([N+](=O)[O-])c1 (stereo unspecified) | – | 44.7 µM (active)
55 | CC(O)CNCCOc1cccc(Oc2ccccc2)c1 (stereo unspecified) | – | 3.55 µM (active)
56 | O=C(Nc1nnc(-c2ccccc2F)s1)c1ccccc1F | -11% (inactive) | –
57 | COc1ccc(Cl)cc1C(=O)Nc1ccc(N(C)C(C)=O)cc1 | -14.2% (inactive) | –
58 | O=C(CSc1nc(=O)n(Cc2cccnc2)c2c1CCC2)Nc1ccc(F)cc1F | -1.3% (inactive) | –
59 | CCN1C(=O)c2ccccc2S(=O)c2ccc(C(=O)NCc3ccc(F)cc3)cc21 (stereo unspecified) | 1.68% (inactive) | –
60 | Cc1cccc(NC(=O)CSc2ncc(-c3ccccc3)[nH]2)c1C | -23.9% (inactive) | –
61 | O=C(CCc1ccccc1)NCc1ccc2c(c1)CCN2C(=O)c1ccccc1 | 3.33% (inactive) | –
62 | COc1ccccc1N1CCN(c2nc(C)cc(=O)[nH]2)CC1 | -3.79% (inactive) | –
63 | CCOc1ccc(OCC)c(NC(=O)CN(C)S(=O)(=O)c2cccc3nsnc23)c1 | – | 50.1 µM (active)
64 | CCOc1ccc(S(=O)(=O)N2CCCCCC2)c2ccccc12 | 23.2% (inactive) | –
65 | Cc1ccc(NC(=O)NC(C)c2c(-n3cccc3)sc(C)c2C)c(C)c1 (stereo unspecified) | -9.45% (inactive) | –
66 | CN(C)c1ccc(C(=O)NCC(=O)OC(C(=O)Nc2cc(C(F)(F)F)ccc2Cl)c2ccccc2)cc1 (stereo unspecified) | -27.4% (inactive) | –

Row | Compound | activity change, negative = inhibition | Potency
67 | CCC(=O)N1c2ccccc2CC1C(=O)N1CCN(c2ccccc2)CC1 (stereo unspecified) | -6.62% (inactive) | –
68 | CCCCOc1ccc(CN2C(=O)C(=O)c3cc(Br)cc(C)c32)cc1OC | – | 14.1 µM (active)
69 | OC(COc1ccc(CN2CCSCC2)cc1)CN1CCCCC1 (stereo unspecified) | -8.63% (inactive) | –
70 | CCC1CN(S(=O)(=O)c2cc(-c3cc(C)no3)ccc2C)c2cc(C)ccc2O1 (stereo unspecified) | -13.3% (inactive) | –
71 | O=C(NCc1ccc(Cl)cc1)c1ccc2c(c1)nnn2C1CCCC1 | -7.14% (inactive) | –
72 | C#CCOCCOCCOCCNc1nc(N2CCN(C(=O)[C@H](CCCCN)n3cc([C@@H](N)C(C)CC)nn3)CC2)nc(N2CCN(C(=O)[C@H](Cc3ccc(O)cc3)n3cc([C@@H](N)C(C)CC)nn3)CC2)n1 (stereo partly specified) | – | 44.7 µM (active)
73 | O=C(CSc1ncc(-c2ccccc2)[nH]1)Nc1ccc(F)cc1F | -25.7% (inactive) | –
74 | COc1ccc(S(=O)(=O)NCC(c2ccc(N(C)C)cc2)N2CCc3ccccc32)cc1OC (stereo unspecified) | – | 22.4 µM (active)
75 | CCOC(=O)c1ccc(NC(=O)Cn2c(=O)cc(C)c3c(C)nn(-c4cccc(F)c4)c32)cc1 | -6.67% (inactive) | –
76 | N#Cc1nc(/C=C/c2ccc(F)cc2)oc1NC1CCCCC1 | -25.8% (inactive) | –
77 | Cc1cc(-c2n[nH]c(=S)n2/N=C/C(Br)=C/c2ccccc2)n[nH]1 | – | 56.2 µM (active)
78 | CCOc1ccc(S(=O)(=O)N(CC(=O)NCCSCc2ccc(C)cc2)c2ccccc2)cc1 | -10% (inactive) | –
79 | Cc1ccc(C)c(NC(=O)Cn2ccn(-c3ccc(F)cc3)c(=O)c2=O)c1 | 0.658% (inactive) | –
80 | O=C(CSc1ncc(CO)n1Cc1ccc(Cl)cc1)NCc1ccc(F)cc1 | -18.5% (inactive) | –
81 | CCN1/C(=C/c2ccc3ccc(C)cc3[n+]2CC)Sc2ccccc21 | – | 89.1 µM (active)
82 | COc1ccc(CCn2c3c(c(=O)[nH]c2=S)CN(C(C)C)CN3)cc1OC | -21.8% (inactive) | –
83 | O=C(CN1CCC(O)(c2ccccc2)CC1)Nc1ccc2c(c1)OCCO2 | -14.5% (inactive) | –
84 | COc1ccc(N2CCN(C(=O)CN3C(=O)COc4ccccc43)CC2)cc1 | -15% (inactive) | –
85 | Oc1c(CN2CCOCC2)ccc(CN2CCOCC2)c1O | – | 3.55 µM (active)
86 | COc1ccccc1C(=O)Nc1ccc(OCc2nnc3c4ccccc4c(C)nn23)cc1 | -4.03% (inactive) | –
87 | Cc1nn(-c2nc(-c3ccccc3)cc(C(F)(F)F)n2)c(C)c1Cl | 33.8% (inactive) | –
88 | Cc1oc(-c2ccccc2F)nc1CN1CCC(C(=O)NCCc2ccc(Cl)cc2)CC1 | -14.5% (inactive) | –

Row | Compound | activity change, negative = inhibition | Potency
89 | Cc1cccnc1NC(=O)CSc1nnc(COc2ccc(C(C)C)cc2)n1C | -4.17% (inactive) | –
90 | O=C(NCc1nnc(C(=O)Nc2ccc(C(F)(F)F)cc2Cl)o1)c1ccccc1 | -20.5% (inactive) | –
91 | CCOc1ccc(NC(=O)c2c(NCc3cccc(OC)c3OC)sc3c2CCC3)cc1 | -25.3% (inactive) | –
92 | COc1ccccc1CNC(=O)C(=O)NCC(c1cccs1)S(=O)(=O)c1cccs1 (stereo unspecified) | -17.5% (inactive) | –
93 | O=C(O)c1cscn1 | – | 4.47 µM (active)
94 | CCOCCCNC(=O)c1ccc2nc(CCc3ccccc3)oc2c1 | -25.6% (inactive) | –
95 | CCOc1cc(/C=C2\C(=N)N3N=C(C)SC3=NC2=O)ccc1OCCOc1ccccc1 | -0.685% (inactive) | –
96 | Cc1ccc(N=Nc2c(C)[nH]n(-c3ccccc3)c2=O)cc1 | – | 6.31 µM (active)
97 | COc1ccccc1C(=O)N(Cc1ccc(C)o1)C1CCS(=O)(=O)C1 (stereo unspecified) | 2.07% (inactive) | –
98 | CC1CCN(CCC(=O)Nc2ccccc2)CC1 | -6.38% (inactive) | –
99 | O=C(COc1ccc(Cl)cc1)Nc1ccc2c(c1)OCO2 | -8.48% (inactive) | –
100 | CCOc1ccccc1NC(=O)Cn1c(=O)n(Cc2ccco2)c(=O)c2sc3ccccc3c21 | -20.5% (inactive) | –
101 | Cc1ccccc1Nc1nc(N)nc(CN2CCN(c3ccccn3)CC2)n1 | – | 56.2 µM (active)
102 | Cc1ccc(C(=O)Nc2ccc(C)c(S(=O)(=O)N(C)C)c2)s1 | -9.67% (inactive) | –
103 | Cc1noc(/C=C/N(C)C)c1S(=O)(=O)N1CCCC(C(=O)Nc2cccc(F)c2)C1 (stereo unspecified) | 0.662% (inactive) | –
104 | COCCCNC(=O)C1CC(=O)N(CCc2ccccc2)C1 (stereo unspecified) | -5.84% (inactive) | –
105 | COC(=O)c1c(NC(=O)c2cc(=O)c3c(C)cc(C)cc3o2)sc2c1CCCC2 | -0.694% (inactive) | –
106 | CC(=O)c1sc(N2C(=O)c3oc4ccccc4c(=O)c3C2c2ccc(C)cc2)nc1C (stereo unspecified) | -1.37% (inactive) | –
